Measured values from PubChem BioAssay.
Calls of active or inactive are those of the source.

Columns and labels:
[1] = optical density shifts of acrAB sulA E. coli – strain DRC41, OD650, 48 h, E. coli filamentation inducer project, primary screen (AID 1152); conditions: higher = more signal, called active from +8 up or from −8 down;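 also: E. coli MC1000 strain DRC41 lacking acrAB efflux pump and sulA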
[2] = probe aLefty1 binding on compound microarray – biochemical, small-molecule microarray, 635/667 nm fluorescence, primary screen (AID 1153); conditions: higher = more signal;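 also: score merges spot fluorescence with signal-to-noise ratio from the scanned slide images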
[3] = plasmodial surface anion channel blockers, osmotic lysis – cell-based, P. falciparum Indochina, OD700, 1 h, primary screen (AID 1154); conditions: P. falciparum Indochina infected RBC osmotic lysis, higher = more signal, called active from +8 up or from −8 down
[4] = plasmodial surface anion channel blockers, osmotic lysis – cell-based, P. falciparum Indochina, OD700, 2 h, primary screen (AID 1155);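 also: lysis reports solute entry through the parasite surface anion channel PSAC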; conditions: P. falciparum Indochina infected erythrocytes, higher = more signal, called active from +8 up or from −8 down
[5] = changes in parasitized red cell lysis, either direction – P. falciparum Indochina, OD700, 3 h, PSAC antagonist project, primary screen (AID 1156); conditions: P. falciparum-infected erythrocytes, osmotic lysis, higher = more signal, called active from +8 up or from −8 down
[6] = plasmodial surface anion channel blockers, osmotic lysis – cell-based, P. falciparum Indochina, OD700, 18 h, primary screen (AID 1157); conditions: P. falciparum Indochina infected erythrocytes, osmotic lysis OD700, 18 h; higher = more signal, called active from +8 up or from −8 down
[7] = S6 kinase pathway phospho-S6 level changes – cell-based, A549, cytoblot, luminescence, serum-stimulated, primary screen (AID 1158); conditions: 5 h, higher = more signal;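 also: serum-stimulated A549 lung adenocarcinoma cells; signal is phosphorylated S6 detected by cytoblot immunostaining with HRP secondary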
[8] = target: NADPH oxidase 2 (Homo sapiens) (UniProt P04839); experiment: compounds shifting NOX2 Amplex Red fluorescence – cell-based, HEK293-NOX2, PMA-stimulated, NOX inhibitor project, primary screen (AID 1159); conditions: 45 min, higher = more signal, called active from +8 up or from −8 down; also: test concentration not given here
[9] = target: NADPH oxidase 4 (Homo sapiens) (UniProt Q9NPH5); experiment: compounds shifting NOX4 Amplex Red fluorescence – cell-based, HEK293-NOX4, tetracycline-induced, NOX inhibitor project, primary screen (AID 1160); conditions: HEK293-NOX4, Amplex Red H2O2 fluorescence, 45 min; higher = more signal, called active from +8 up or from −8 down
[10] = target: NADPH oxidase 5 (Homo sapiens) (UniProt Q96PH1); experiment: compounds shifting NOX5 Amplex Red fluorescence – cell-based, HEK293-NOX5, NOX inhibitor project, primary screen (AID 1161); conditions: HEK293-NOX5, ionomycin, 45 min, higher = more signal
Sequence of NADPH oxidase 5 (Homo sapiens) (Q96PH1 whole entry, looked up): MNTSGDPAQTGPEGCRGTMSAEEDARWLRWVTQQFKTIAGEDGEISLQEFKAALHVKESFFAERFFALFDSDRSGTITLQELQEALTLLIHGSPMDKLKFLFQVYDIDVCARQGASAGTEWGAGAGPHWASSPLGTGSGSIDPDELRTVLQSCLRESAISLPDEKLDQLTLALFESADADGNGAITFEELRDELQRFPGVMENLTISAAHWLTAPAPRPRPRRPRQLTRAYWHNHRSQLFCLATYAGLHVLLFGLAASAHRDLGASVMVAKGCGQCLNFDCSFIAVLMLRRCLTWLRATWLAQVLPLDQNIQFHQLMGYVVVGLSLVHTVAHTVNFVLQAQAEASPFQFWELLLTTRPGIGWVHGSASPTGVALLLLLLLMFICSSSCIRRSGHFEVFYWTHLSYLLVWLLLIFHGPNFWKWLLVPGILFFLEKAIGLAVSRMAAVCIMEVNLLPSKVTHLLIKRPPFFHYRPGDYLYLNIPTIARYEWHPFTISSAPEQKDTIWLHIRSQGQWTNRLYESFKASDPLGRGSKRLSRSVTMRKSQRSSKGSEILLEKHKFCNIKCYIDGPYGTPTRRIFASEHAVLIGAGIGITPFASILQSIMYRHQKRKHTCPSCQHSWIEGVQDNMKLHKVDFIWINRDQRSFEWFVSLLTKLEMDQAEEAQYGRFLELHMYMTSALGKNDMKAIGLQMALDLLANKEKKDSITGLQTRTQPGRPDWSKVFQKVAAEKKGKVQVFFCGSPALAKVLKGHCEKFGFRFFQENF

Sequence of NADPH oxidase 4 (Homo sapiens) (Q9NPH5 whole entry, looked up): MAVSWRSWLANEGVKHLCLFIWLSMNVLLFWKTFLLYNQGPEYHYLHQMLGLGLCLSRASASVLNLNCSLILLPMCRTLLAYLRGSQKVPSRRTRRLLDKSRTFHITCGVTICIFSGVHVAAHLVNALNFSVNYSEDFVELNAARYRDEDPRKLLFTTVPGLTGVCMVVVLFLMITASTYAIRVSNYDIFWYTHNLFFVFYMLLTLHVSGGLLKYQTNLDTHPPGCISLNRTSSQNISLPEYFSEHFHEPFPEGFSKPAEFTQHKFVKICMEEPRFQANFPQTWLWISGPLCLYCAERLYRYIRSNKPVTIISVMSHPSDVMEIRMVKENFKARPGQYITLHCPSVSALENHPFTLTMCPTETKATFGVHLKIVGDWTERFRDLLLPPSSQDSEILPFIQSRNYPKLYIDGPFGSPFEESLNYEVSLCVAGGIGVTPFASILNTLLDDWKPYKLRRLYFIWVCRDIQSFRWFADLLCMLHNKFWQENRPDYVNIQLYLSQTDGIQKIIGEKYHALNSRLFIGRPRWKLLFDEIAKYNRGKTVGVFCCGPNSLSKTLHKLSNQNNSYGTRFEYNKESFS
Sequence of NADPH oxidase 2 (Homo sapiens) (P04839 whole entry, looked up): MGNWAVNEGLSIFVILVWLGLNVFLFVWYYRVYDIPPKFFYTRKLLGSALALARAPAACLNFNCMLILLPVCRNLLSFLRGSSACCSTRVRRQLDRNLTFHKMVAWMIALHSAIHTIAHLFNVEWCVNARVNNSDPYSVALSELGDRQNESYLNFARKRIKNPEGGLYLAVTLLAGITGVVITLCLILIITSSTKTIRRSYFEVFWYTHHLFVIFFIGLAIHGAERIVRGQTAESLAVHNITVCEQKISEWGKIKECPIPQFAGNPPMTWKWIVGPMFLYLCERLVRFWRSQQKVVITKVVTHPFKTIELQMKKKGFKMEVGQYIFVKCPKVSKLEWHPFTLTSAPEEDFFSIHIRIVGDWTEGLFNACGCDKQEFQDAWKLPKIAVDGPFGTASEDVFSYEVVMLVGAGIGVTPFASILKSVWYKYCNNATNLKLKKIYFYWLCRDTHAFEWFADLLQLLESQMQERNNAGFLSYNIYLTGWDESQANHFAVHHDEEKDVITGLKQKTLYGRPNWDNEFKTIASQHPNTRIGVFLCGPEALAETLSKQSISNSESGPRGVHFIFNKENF

SMILES	z-score [1]	composite z-score [2]	z-score [3]	z-score [4]	z-score [5]	z-score [6]	z-score [7]	z-score [8]	z-score [9]	z-score [10]
CN(C)CCCCNC(=O)[C@H]1C[C@H]2C(=O)N[C@@H](Cc3ccccc3)C(=O)N2[C@H]1c1ccc(O)cc1	1.22 (inactive)	0.0161	-0.0717 (inactive)	-0.63 (inactive)	0.347 (inactive)	-0.512 (inactive)	0.403	-1.35 (inactive)	-1.66 (inactive)	-3.92
COCCOC(=O)N1C(=O)[C@@]2(c3cc(C#CCC(C(=O)OC)C(=O)OC)ccc31)[C@H](c1ccccc1OCCO)N1[C@H](c3ccccc3)[C@H](c3ccccc3)OC(=O)[C@H]1[C@@H]2C(N)=O	0.483 (inactive)	0.479	7.64 (inactive)	2.55 (inactive)	0.678 (inactive)	1.42 (inactive)	-0.127	0.821 (inactive)	0.383 (inactive)	-1.85
O=C1O[C@H](c2ccccc2)[C@H](c2ccccc2)N2[C@H]1[C@@H](C(=O)NC[C@H](O)c1ccccc1)[C@]1(C(=O)Nc3ccc(C#CCCO)cc31)[C@H]2c1ccc(O)cc1	0.39 (inactive)	-0.293	0.211 (inactive)	-0.709 (inactive)	-0.317 (inactive)	-1.23 (inactive)	1.21	-0.687 (inactive)	0.0169 (inactive)	-3.93
CCCCCCc1nc(CCCc2cc3c(c(CCCCCC)n2)[Si](C(C)C)(C(C)C)OC3)cc2c1[Si](C(C)C)(C(C)C)OC2	-0.613 (inactive)	0.13	0.611 (inactive)	-1.07 (inactive)	0.695 (inactive)	-1.72 (inactive)	0.62	-3.69 (inactive)	-1.13 (inactive)	-3.41
CS(=O)(=O)CCOC(=O)C1=CC(CCCO)=CC(c2cccs2)N(Cc2cc3c(cc2Br)OCO3)C=C1C(=O)OCCS(C)(=O)=O (stereo not given)	0.702 (inactive)	-0.0767	5.62 (inactive)	0.944 (inactive)	1.85 (inactive)	0.479 (inactive)	0.252	-2.11 (inactive)	-1.1 (inactive)	-1.41
NCCCCCCNC(=O)[C@H]1C[C@H]2C(=O)NCC(=O)N2[C@H]1c1cccc(OCCO)c1	1.17 (inactive)	0.119	1.68 (inactive)	-0.0225 (inactive)	-1.63 (inactive)	0.202 (inactive)	0.384	0.719 (inactive)	0.513 (inactive)	1.36
COCC(=C=CC[C@H](O)c1ccc(OCCO)cc1)C[C@H](O)c1cc(Cl)cc(Cl)c1O	1.37 (inactive)	0.155	10.3 (active)	2.44 (inactive)	-2.64 (inactive)	-0.162 (inactive)	0.175	-2.99 (inactive)	-1.12 (inactive)	-3.26
COC(=O)[C@@]1(Cc2ccc(F)cc2)[C@H]2c3cc(C(=O)N4CCCC4)n(Cc4cccc5ccccc45)c3C[C@H]2CN1C(=O)c1ccccc1	-2.25 (inactive)	0.342	3.9 (inactive)	1.03 (inactive)	1.22 (inactive)	0.863 (inactive)	-0.875	0.836 (inactive)	-0.021 (inactive)	-0.666
COCC(=C=CC[C@@H](O)c1ccc(CO)o1)CCO	2.61 (inactive)	-0.205	1.6 (inactive)	-0.908 (inactive)	-0.949 (inactive)	-1.11 (inactive)	3.11	-1.84 (inactive)	-0.922 (inactive)	-1.06
CC(C)CNC(=O)[C@@H]1c2ccccc2C(=O)N(Cc2cc(C(F)(F)F)cc(C(F)(F)F)c2)[C@H]1c1ccc(CO)cc1	0.808 (inactive)	0.197	1.52 (inactive)	0.0238 (inactive)	0.173 (inactive)	0.379 (inactive)	0.578	0.753 (inactive)	-0.815 (inactive)	0.86
CS(=O)(=O)CCOC(=O)C1=CC(c2ccc(CO)cc2)=CC(C2CC2)N(Cc2cc3c(cc2Br)OCO3)C=C1C(=O)OCCS(C)(=O)=O (stereo not given)	-1.9 (inactive)	0.199	17.2 (active)	3.22 (inactive)	0.904 (inactive)	1.29 (inactive)	0.376	-1.77 (inactive)	-0.749 (inactive)	-2.03
CCOC(=O)C[C@H]1[C@H](OC(=O)c2ccc(C(=O)c3ccccc3)cc2)[C@@H](NC(=O)C2CCCCC2)c2cc(OCCCO)ccc2N1C(=O)c1ccccc1	-1.01 (inactive)	0.315	1.31 (inactive)	-0.889 (inactive)	-0.562 (inactive)	-0.23 (inactive)	-0.0118	0.469 (inactive)	1.26 (inactive)	1.77
COc1ccc([Si](C)(C)[C@@H]2[C@@H](CCn3cc([C@H](O)c4ccccc4)nn3)O[C@]3(C(=O)N(Cc4ccc(N5C(=O)c6cccc7cccc5c67)cc4)c4ccccc43)[C@H]2C)cc1	0.74 (inactive)	-0.14	1.23 (inactive)	-0.611 (inactive)	0.957 (inactive)	-0.68 (inactive)	1.11	0.584 (inactive)	1.01 (inactive)	-0.539
